From PubChem
Compounds with a hit are over-represented: about 2.4% of the library has one in this group of screens.
D2 PAM-1: Beta-Arrestin HTS for Positive Allosteric Modulators of the Human D2 Dopamine Receptor: Potentiators. DiscoveRx D2 beta-arrestin cells, luminescence, 90 min; 100% = 57 uM dopamine signal. D(2) dopamine receptor (Homo sapiens), P14416. potentiation, % (no concentration beside the values). 360,000 compounds, 0.23% hits; in the data active = potentiation above about 50%; inconclusive = mostly about 30% to 49%
Target sequence (P14416 whole entry, looked up): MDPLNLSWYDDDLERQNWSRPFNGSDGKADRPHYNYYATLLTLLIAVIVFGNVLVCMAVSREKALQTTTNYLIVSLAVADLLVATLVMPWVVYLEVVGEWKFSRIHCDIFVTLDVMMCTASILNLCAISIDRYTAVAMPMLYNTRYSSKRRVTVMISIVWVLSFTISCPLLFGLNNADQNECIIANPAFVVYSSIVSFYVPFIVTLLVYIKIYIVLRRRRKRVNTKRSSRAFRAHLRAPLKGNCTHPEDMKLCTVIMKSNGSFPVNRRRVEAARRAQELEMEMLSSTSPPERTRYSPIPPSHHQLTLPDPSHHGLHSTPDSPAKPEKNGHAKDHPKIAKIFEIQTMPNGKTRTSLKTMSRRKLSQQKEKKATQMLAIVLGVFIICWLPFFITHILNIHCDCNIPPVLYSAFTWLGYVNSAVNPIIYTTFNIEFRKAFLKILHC
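D2 cells co-treated with compound plus 50 nM dopamine (EC20) for 90 min at 37 deg C to detect potentiation. Beta-arrestin recruitment was read as enzyme-fragment luminescence after 1 h at ambient temperature. Full response was set by 57 uM dopamine.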
D2 ag-1: Beta-Arrestin HTS for Positive Allosteric Modulators of the Human D2 Dopamine Receptor: Agonists; D(2) dopamine receptor (Homo sapiens), P14416; DiscoveRx PathHunter D2 beta-arrestin, luminescence, 90 min; 100% = 57 uM dopamine signal; activation, % (concentration not given with the values); 360,000 compounds, 0.084% hits; in the data active = activation above about 40%; inconclusive = between about 15% and that limit
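Agonist mode: compounds alone added to overnight-plated D2 PathHunter cells for 90 min at 37 C, with 57 uM final dopamine (EC100) defining full response. Beta-arrestin recruitment detected by chemiluminescent reagent, read after 1 h at ambient temperature.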
D2 PAM-2: HTS Assay for Positive Allosteric Modulators of the Human D2 Dopamine Receptor: Primary Screen for Potentiators; D(2) dopamine receptor (Homo sapiens), P14416; HEK293 T-REx D2, calcium flux, EC20 dopamine potentiation; potentiation, % at 10 µM; 340,000 compounds, 0.34% hits; AID 485347, 2010;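 active = potentiation over 3 SD above the plate norm, cut at about 30% in these data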; also: 0% is about no effect
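Potentiation of an EC20 dopamine calcium response measured kinetically over 180 s, after a preceding 180 s compound-only read flagging agonists. Cells: inducible Hek293 Trex D2 line, 4000/well, cultured overnight at 30 C before dye loading.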
D2 antagonist: HTS Assay for Allosteric Antagonists of the Human D2 Dopamine Receptor: Primary Screen for Antagonists; HEK293 TREx D2 cells, calcium flux, dopamine EC80; inhibition, % at 10 µM; 340,000 compounds, 2% hits; D(2) dopamine receptor (Homo sapiens), P14416; in the data active = inhibition above about 30%; inactive = below that, where a call was filed; also: 0% is about no effect
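Calcium flux kinetic readout in an inducible HEK293 TREx D2 line plated overnight at 30 C. After 180 s compound exposure, an EC80 dopamine challenge follows with another 180 s kinetic read to detect antagonism.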
D2 ag-2: HTS Assay for Allosteric Agonists of the Human D2 Dopamine Receptor: Primary Screen for Agonists | D(2) dopamine receptor (Homo sapiens), P14416 | HEK293 T-REx D2 cells, calcium flux agonist mode | AID 485358, 2010 | activation, % at 2 µM | 340,000 compounds, 0.53% hits;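 active = activation over 3 SD above normal in the single-dose calcium agonist read, cut at about 30% in these data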; also: 0% is about no effect
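In this primary screen, compounds producing a positive calcium signal within 180 s of addition to tetracycline-induced, force-coupled HEK293 Trex D2 cells are flagged; cells are dye-loaded with a no-wash calcium kit beforehand.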
The depositor's hits bear a star; ? = inconclusive; · = not tested or not shown; ! = a repeat was not active.

SMILES | D2 PAM-1 | D2 ag-1 | D2 PAM-2 | D2 antagonist | D2 ag-2
COc1ccc(CNC(=O)c2cc(C3CC3)nc3c2cnn3C(C)C)cc1OC | -3 | 0 | -10 | 1 | 0
COc1ccc(CN2C(=O)C(NC(=O)c3ccc(C)cc3)(C(F)(F)F)N=C2c2ccccc2)cc1 (stereo not drawn) | · | · | -8 | · | 0
COc1ccccc1C=NNC(=O)NN=Cc1ccccc1OC | -11 | -2 | · | · | ·
CCOc1cc(C2c3c(oc4ccccc4c3=O)C(=O)N2Cc2ccc3c(c2)OCO3)ccc1O (stereo not drawn) | · | · | 14 | · | 5
COc1ccccc1N1CCN(C2CCCN(C(=O)c3cc(C)oc3C)C2)CC1 (stereo not drawn) | -33 | -1 | 2 | -2 | -1
CCCN(CCC)CCCNC(=S)Nc1ccc2nc(N3CCCC3)cc(C)c2c1 | -17 | -3 | -4 | -20 | 4
COc1ccccc1CNC(=O)CCC(=O)N1CC(C)Sc2ccccc21 (stereo not drawn) | -11 | -9 | -7 | 32* | 0
Cc1cc(C)n(-c2nc(C)c(C)c(=O)n2CC(=O)Nc2ccc(OC(F)(F)F)cc2)n1 | · | · | -4 | · | ·
O=S(=O)(Nc1ccc(F)c(C(F)(F)F)c1)c1ccc(N2CCCCS2(=O)=O)cc1 | · | · | 1 | · | ·
COc1ccc(C2CC(=O)Nc3c2c(C)nn3-c2nncc(-c3ccc(C)cc3)n2)c(OC)c1OC (stereo not drawn) | · | · | 6 | · | -2
O=c1[nH]c(CN2CCN(Cc3ccccc3)CC2)nc2scc(-c3ccccc3)c12 | -6 | -2 | -24 | 69* | 0
O=C(Nc1ccc(Cl)cc1Cl)c1cc(S(=O)(=O)N2CCC3(CC2)OCCO3)ccc1F | · | · | 5 | · | 1
O=C(Nc1cccc(C(F)(F)F)c1)C1CCN(S(=O)(=O)c2ccc(N3CCCC3=O)cc2)CC1 | -30 | 5 | -23 | 64* | -1
CCn1cc(S(=O)(=O)N2CCN(Cc3cccc(Cl)c3)CC2)cn1 | -11 | -2 | -9 | 34* | 1
COC(=O)C1C2OC(C(Br)C2Br)C1C(=O)OC (stereo not drawn) | 0 | -5 | · | · | ·
O=C(O)c1cc2cc(S(=O)(=O)O)ccc2cc1O | 11 | 0 | · | · | ·
COc1cccc2[nH]c(C(=O)NCc3ccccc3)cc12 | -13 | -2 | -28 | 42* | -2
NC(=S)NN=C1C=CCCC1 | -5 | 4 | · | · | ·
O=C(Nc1ccccc1)/C(=C\c1ccc2c(c1)OCO2)NC(=O)c1ccco1 | -2 | 0 | -8 | 30* | -1
CCN1CCC(N2CCN(c3ccc(F)cc3)CC2)CC1 | -4 | 0 | -3 | -8 | 1
COc1ccc2nc(Nc3sc4c(c3C(N)=O)CCCC4)sc2c1 | 55* | ? | -7 | 14 | 2
COc1cc(NC(=O)C2CCN(S(=O)(=O)c3c(C)noc3/C=C/c3cccs3)CC2)cc(OC)c1 | · | · | -7 | · | 1
CCc1ccc(NC(=O)Cn2c(=O)n(Cc3nc(C)no3)c(=O)c3cc4c(cc32)OCO4)cc1 | · | · | -7 | · | 0
COc1ccccc1Nc1nn2c(=O)c3ccc(C(=O)N4CCCC(C)C4)cc3nc2s1 (stereo not drawn) | -11 | -6 | 37*! | -42 | -1
Cc1ccc(C(=O)Nc2oc(-c3ccccc3)cc2C#N)cc1 | -16 | -4 | -31 | 31* | 1
SMILES | D2 PAM-1 | D2 ag-1 | D2 PAM-2 | D2 antagonist | D2 ag-2
Cc1ccc(C(=O)NC(=S)Nc2ccc(Oc3ccc(Cl)cc3)cc2)cc1 | -4 | -3 | 37* | 0 | 0
CN(C)CCOCCOc1ccc(Cl)cc1Br | -28 | -5 | -31 | 19 | 0
O=C(O)C1C2C=CC(C2)C1C(=O)NCCCc1ccccc1 (stereo not drawn) | -9 | 1 | 1 | -26 | 1
COc1ccc(C(C)(C)C)cc1NC(=O)COC(=O)CSCc1c(C)noc1C | -28 | -4 | 0 | 36* | -1
Oc1cc2c(cc1CN1CCN(c3cccc(C(F)(F)F)c3)CC1)CCC2 | -38 | 0 | -22 | 56* | -1
CC1=C(C(=O)Nc2ccccc2C)C(c2cccs2)n2nc(SCc3ccccc3)nc2N1 (stereo not drawn) | · | · | 2 | · | 0
Cc1c(Cl)c([N+](=O)[O-])nn1CC(=O)NC1CCCCC1 | -9 | -4 | -6 | 11 | 0
CCC1CCCN1Cn1cnc2c([nH]c3ccc(OC)cc32)c1=O (stereo not drawn) | -21 | 2 | 35* | -15 | -1
CC(C)(C)n1nnnc1CN1CCN2CCCC2C1 (stereo not drawn) | 0 | 1 | 14 | 37* | 1
O=C(COC(=O)/C=C/c1ccco1)NCc1ccccc1Cl | 0 | -2 | 9 | 33* | 0
COc1ccc2c(CN3CCCC3)cc(=O)oc2c1 | -13 | -6 | · | · | ·
Fc1cccc2sc(Nc3nnc(-c4ccccc4)o3)nc12 | -22 | -6 | -7 | 43* | 1
CCN1CCN(c2nc(-c3ccccc3Cl)nc3ccccc23)CC1 | -10 | -8 | -15 | 38* | -1
COc1cc(/C=C2/CCC/C(=C\c3cc(O)c(OC)c(Cl)c3)C2=O)cc(Cl)c1O | -21 | -10 | 38* | 12 | 2
CCOC(=O)c1c(SCC(=O)Nc2nc3ccccc3s2)nc(=O)[nH]c1C | · | · | 0 | · | 1
CCCNC(=O)C[C@H]1C[C@H]2c3cc(NC(=O)Nc4ccc(F)cc4)ccc3O[C@H]2[C@@H](CO)O1 | 6 | -2 | · | · | ·
COc1ccc(-c2cc(C(=O)Nc3ccc4c(c3)OCO4)no2)cc1 | -12 | -7 | 31*! | 14 | 0
COCCCNC(=O)c1ccc(CS(=O)(=O)c2ccccc2OC)o1 | -3 | 0 | 3 | 33* | -1
Cc1ccccc1C(=O)NNC(=S)NC(=O)c1ccccc1 | -24 | 1 | -9 | 17 | 51*
CCCCN(C/C=C/c1ccccc1OC)Cc1ccccc1 | -34 | 2 | -7 | 22 | 2
COc1ccc(S(=O)(=O)N(C)C)cc1NC(=O)CCCSc1ccccc1 | -19 | -4 | · | 48* | -1
CCC(C(=O)NC1CCCCC1)n1nc(C)c2sc3ccccc3c2c1=O (stereo not drawn) | · | · | -2 | · | ·
CCN1CCC(N(Cc2ccc3c(c2)OCO3)C(=O)Nc2cc(Cl)ccc2C(=O)OC)CC1 | · | · | -19 | · | 17
